Source: PubChem BioAssay (EPA / NIEHS)
Where “and” joins values, the source holds several entries; their conditions need not be identical. Equal values may be shown once. Results filed as inconclusive are left out. Some structures have more than one record in an assay (separate samples or runs), and their calls can disagree. Calls of active or inactive are those of the source. The calls were made as follows, unless noted: active = hit-call score of the fitted dose curve at least 0.9, where 1 is the maximum; inactive = score below 0.9.

Key:
[1] = read-out: Collagen III, COL3A1 (gene 1281); test: BSK_MyoF_CollagenIII: BioMAP Diversity Plus: MyoF Assay for Collagen III Biomarker Activity (AID 2284239); settings: primary human lung fibroblasts
Summary of the method: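 ELISA read-out of collagen III from human lung fibroblasts after 24 h of chemical treatment. The DMSO control served as negative control and baseline, with values fitted in the positive direction.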

[2] = CCTE_Mundy_HCI_hNP1_Casp3_7: CCTE's Caspase-Glo 3/7 Assay in human neuroprogenitor cells for Apoptosis, Mundy Lab (AID 2284240)
Summary of the method: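 Neuroepithelial-lineage stem cells from WA09 embryonic cells were treated with chemicals after 40–44 h of culture. Twenty-four hours later, caspase-3/7 activation was detected luminescently after a 30 min room-temperature reagent step, with DMSO as baseline.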

[3] = CCTE_Mundy_HCI_hNP1_CellTiter: CCTE's Cell Titer-Glo 2 Assay in human neuroprogenitor cells for Viability, Mundy Lab (AID 2284241; active = hit-call score of the fitted dose curve at least 0.9, where 1 is the maximum;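 as to AC50: a hit is a drop in ATP luminescence versus DMSO meaning reduced viability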)
Summary of the method: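 Measures ATP content in human neural progenitors derived from WA09 embryonic cells. Read-out at 26.5 hours after dosing, with DMSO serving as the negative control and baseline.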

[4] = read-out: Actin alpha 1 (ACTA1), ACTA1 (gene 58); test: BSK_MyoF_ACTA1: BioMAP Diversity Plus: MyoF Assay for Actin alpha 1 (ACTA1) Biomarker Activity (AID 2284244); settings: primary human lung fibroblasts
Summary of the method: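 ELISA read-out of a-SMA in primary human lung fibroblast cultures, 24 h post-dosing. Activity scored in the positive direction versus DMSO baseline.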

[5] = read-out: Interleukin 2 (IL2), IL2 (gene 3558); test: BSK_BT_xIL2: BioMAP Diversity Plus: BT Assay for Interleukin 2 (IL2) Biomarker Activity (AID 2284245); settings: primary human B cells with PBMC
Summary of the method: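 Readout: supernatant IL-2 via Luminex xMAP after 24 h chemical dosing of a B cell/PBMC primary human co-culture. DMSO serves as negative control and baseline; increases in signal were fitted.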

[6] = read-out: Basic fibroblast growth factor (bFGF), FGF2 (gene 2247); test: BSK_MyoF_bFGF: BioMAP Diversity Plus: MyoF Assay for Basic fibroblast growth factor (bFGF) Biomarker Activity (AID 2284246); settings: primary human lung fibroblasts
Summary of the method: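 Primary human lung fibroblast culture, 24 h compound exposure; ELISA read-out of bFGF. Positive-direction fit vs DMSO baseline. Cytotoxicity: SRB stain (0.1% SRB, 10% TCA fixation, 560 nm) in parallel wells.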

[7] = read-out: Collagen IV, COL4A1 (gene 1282); test: BSK_MyoF_CollagenIV: BioMAP Diversity Plus: MyoF Assay for Collagen IV Biomarker Activity (AID 2284247); settings: primary human lung fibroblasts
Summary of the method: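 ELISA read-out of Collagen IV in lung fibroblast cultures, 24 h post-dosing; gain of signal relative to DMSO vehicle baseline defines activity.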

[8] = CCTE_Mundy_HCI_Cortical_NOG_NeuronCount: CCTE's Neurite Outgrowth Assay in rat cortical cells for Neuron Count, Mundy Lab (AID 2284236; active = hit-call score of the fitted dose curve at least 0.9, where 1 is the maximum;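 also: neurons counted by imaging betaIII-tubulin and Hoechst stained cortical cells; cells exposed to compound for about 48 hours before fixation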)
Procedure: CCTE_Mundy_HCI_Cortical_NOG is a multiplexed, cell-based-readout assay that uses rat primary cortical cells with measurements taken at 50.33 hours after chemical dosing in a microplate: 96-well plate.CCTE_Mundy_HCI_Cortical_NOG_NeuronCount is one of four components of the CCTE_Mundy_HCI_Cortical_NOG assay. It measures cell viability related to the number of neurons using High Content Imaging of fluorescently labelled markers.[…] Using a type of morphology reporter, loss -of-signal activity can be used to understand developmental effects.
Exposure starts 2 hours post-plating by adding 10 ul of the working solution to 90 ul of media in the wells for a 1/10 dilution. Forty-eight hours after chemical treatment cells are fixed by direct addition of 100 ul of warm (37C) Dulbecco's phosphate buffered saline (DPBS) fixative solution containing 8% paraformaldehyde, 8% sucrose, and 0.1% of 3 mg/ml Hoechst 33342 into each well. Primary antibodies are prepared by dilution in Immunocytochemical Staining Buffer (ISB), 10X Dulbecco's PBS, 0.1% Saponin, 5% Bovine Serum Albumin, 0.5% NaN3 (Sodium Azide) and betaIII-tubulin (rabbit anti-betaIII-tubulin, 1:800) followed by Alexa Fluor-488 secondary (1:500) to label neuronal cell bodies and neurites. A Cellomics ArrayScan VTi HCS Reader is used for automated image acquisition and analysis of neurite outgrowth.

[9] = CCTE_Mundy_HCI_Cortical_NOG_BPCount: CCTE's Neurite Outgrowth Assay in rat cortical cells for Branch Point Count, Mundy Lab (AID 2284237);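 as to AC50: branch points counted about two days after chemical exposure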
Summary of the method: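 Measured 50.33 h after dosing, this morphology endpoint uses rat primary cortical cultures labelled for betaIII-tubulin. Branch points are quantified by high-content imaging, with DMSO as negative control and baseline.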

[10] = CCTE_Mundy_HCI_Cortical_Synap_Neur_Matur_NeuronCount: CCTE's Synaptogenesis and Neurite Maturation Assay in rat cortical cells for Neuron Count, Mundy Lab (AID 2284242; active = hit-call score of the fitted dose curve at least 0.9, where 1 is the maximum;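 as to AC50: neuron number from Hoechst nuclei and MAP2 staining by high-content imaging; hits reduce neuron count versus DMSO baseline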)
Summary of the method: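 Rat cortical cultures; AraC DIV 5; chemical dosing + media change DIV 7 to DIV 12 (288.33 h readout). Fix, Hoechst, anti-MAP2/anti-synaptophysin immunostain; HCI neuron count vs DMSO baseline.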

Measured: AC50

O=C(CC(=O)C(F)(F)C(F)(F)C(F)(F)F)c1cccs1
inactive: [2] | [3] | [4] | [6] | [7]
active: [1] 8.37 µM and 7.86 µM | [4] 7.95 µM | [5] 55.6 µM and 46.2 µM | [7] 8.25 µM

OCC(F)(F)C(F)(F)C(F)(F)C(F)(F)C(F)(F)C(F)(F)C(F)(F)C(F)(F)C(F)(F)C(F)(F)C(F)(F)F
inactive: [1] | [2] | [3] | [4] | [5] | [6] | [7]

O=C1NS(=O)(=O)c2ccccc21
inactive: [8] | [9] | [2] | [3] | [10]

CC1=NN(c2ccccc2)C(=O)C1
active: [1] 3.97 µM
inactive: [4] | [5] | [6] | [7]

CN(Cc1cnc2nc(N)nc(N)c2n1)c1ccc(C(=O)N[C@@H](CCC(=O)O)C(=O)O)cc1
inactive: [8] | [9] | [1] | [2] | [3] | [10] | [4] | [5] | [6] | [7]

O=C(O)CCC(F)(F)C(F)(F)C(F)(F)C(F)(F)C(F)(F)F
inactive: [1] | [4] | [5] | [6] | [7]

O=C(O)C(F)(F)OC(F)(F)C(F)(F)OC(F)(F)C(F)(F)OC(F)(F)C(F)(F)C(F)(F)C(F)(F)F
active: [1] 6.08 µM and 4.89 µM | [4] 4.11 µM | [5] 44.9 µM | [6] 16.8 µM and 14 µM
inactive: [4] | [5] | [7]

CCCCCCCCCCCCCCCCCC[N+](C)(C)Cc1ccccc1
inactive: [7]
active: [1] 2.09 µM | [4] 2.7 µM | [5] 1.97 µM | [6] 3.06 µM

C=COC(=O)C(C)(C)CCCCCC
inactive: [5]
active: [1] 31.9 µM | [4] 34.3 µM | [6] 34.8 µM | [7] 29.7 µM

CC(C)c1c(C(=O)Nc2ccccc2)c(-c2ccccc2)c(-c2ccc(F)cc2)n1CC[C@@H](O)C[C@@H](O)CC(=O)O
active: [8] 7.8 µM | [9] 0.0896 µM | [2] 12.1 µM | [3] 12.8 µM | [10] 5.15 µM

C=CC(=O)OCCC(F)(F)C(F)(F)C(F)(F)C(F)(F)C(F)(F)C(F)(F)C(F)(F)C(F)(F)F
inactive: [1] | [2] | [3] | [4] | [5] | [6] | [7]

O=C(NO)c1ccccc1
active: [5] 19.2 µM
inactive: [1] | [4] | [6] | [7]

CC(=O)Nc1ccc(O)cc1
inactive: [8] | [2]

CC[N+](CC)(CC)Cc1ccccc1
inactive: [1] | [4] | [5] | [6] | [7]

C=CC(=C)CC/C=C(\C)CCC=C(C)C
inactive: [1] | [4] | [5] | [6] | [7]

Nc1ccn([C@@H]2O[C@H](CO)[C@@H](O)C2O)c(=O)n1 (stereo partly specified)
active: [8] 2.74 µM | [2] 0.207 µM | [10] 10.8 µM

CN(CCO)S(=O)(=O)C(F)(F)C(F)(F)C(F)(F)C(F)(F)C(F)(F)C(F)(F)C(F)(F)C(F)(F)F
inactive: [1] | [4] | [5] | [6] | [7]

O=P(O)(O)CCC(F)(F)C(F)(F)C(F)(F)C(F)(F)C(F)(F)C(F)(F)C(F)(F)C(F)(F)F
inactive: [1] | [2] | [3] | [4] | [5] | [6] | [7]

Cc1ccc(C(=O)c2ccccc2)cc1
inactive: [1] | [5] | [6]
active: [4] 20 µM | [7] 20 µM

O=P(O)(O)CCC(F)(F)C(F)(F)C(F)(F)C(F)(F)C(F)(F)C(F)(F)F
inactive: [1] | [2] | [3] | [4] | [5] | [6] | [7]

O=C(CCCN1CCC(O)(c2ccc(Cl)cc2)CC1)c1ccc(F)cc1
active: [2] 70.7 µM | [10] 21.9 µM
inactive: [8]

O=C1OC2(c3ccccc31)c1cc(I)c(O)c(I)c1Oc1c2cc(I)c(O)c1I
active: [6] 9.75 µM | [7] 3.8 µM
inactive: [4] | [5]

CCOC(=O)CN[C@@H](C(=O)N1CC[C@H]1C(=O)NCc1ccc(/C(N)=N/O)cc1)C1CCCCC1
inactive: [1] | [4] | [5] | [6] | [7]

OCCN1CN(CCO)CN(CCO)C1
inactive: [1] | [4] | [6] | [7]
active: [5] 31.3 µM

NC(=NCCCCCCN=C(N)/N=C(\N)Nc1ccc(Cl)cc1)/N=C(\N)Nc1ccc(Cl)cc1
active: [1] 2.24 µM | [4] 4.86 µM | [5] 8.05 µM | [6] 9.23 µM | [7] 8.69 µM

C[C@]12CC[C@@H]3c4ccc(O)cc4CC[C@H]3[C@@H]1C[C@@H](O)[C@@H]2O
inactive: [1] | [4] | [5] | [6] | [7]

Cc1ccc(N=Nc2c(O)ccc3ccccc23)c(C)c1
inactive: [1] | [4] | [5] | [6] | [7]

C=CC(C)(CCC=C(C)C)OC(C)=O (stereo unspecified)
inactive: [1] | [4] | [5] | [6] | [7]

COCN(COC)c1nc(N(COC)COC)nc(N(COC)COC)n1
inactive: [1] | [4] | [5] | [6] | [7]

COc1cccc(O)c1
inactive: [1] | [4] | [5] | [6] | [7]

COC1=CC(=O)C[C@@H](C)[C@]12Oc1c(Cl)c(OC)cc(OC)c1C2=O
active: [1] 3.97 µM
inactive: [4] | [5] | [6] | [7]

CCCCC(CC)C(=O)OCCOCCOCCOCCOC(=O)C(CC)CCCC (stereo unspecified)
active: [5] 0.016 µM
inactive: [1] | [4] | [6] | [7]

O=C(O)CCC(F)(F)C(F)(F)C(F)(F)C(F)(F)C(F)(F)C(F)(F)F
inactive: [1] | [4] | [5] | [6] | [7]

CCCCCc1ccc(O)cc1
active: [1] 16.1 µM | [4] 11.3 µM | [6] 28 µM | [7] 20 µM
inactive: [5]

CC(C)(C)c1ccc(O)c(O)c1
inactive: [5]
active: [1] 29.2 µM | [4] 29.6 µM | [6] 30.1 µM | [7] 16 µM

O=S(=O)(O)C(F)(F)C(F)(F)C(F)(F)C(F)(F)C(F)(F)C(F)(F)C(F)(F)C(F)(F)C(F)(F)C(F)(F)F
inactive: [1] | [4] | [5] | [6] | [7]

CN(C)c1ccc(C(=C2C=CC(=[N+](C)C)C=C2)c2ccccc2)cc1
active: [1] 0.164 µM | [4] 1.06 µM | [5] 0.432 µM | [6] 0.647 µM | [7] 1.55 µM

O=C1c2ccc(O)c(O)c2C(=O)c2c(O)ccc(O)c21
inactive: [1] | [4] | [5] | [6] | [7]

Cc1cccc2c1ccc1ccccc12
inactive: [1] | [4] | [5] | [6] | [7]

COc1cc(OC)nc(NC(=O)NS(=O)(=O)Nc2ccccc2C(=O)N(C)C)n1
inactive: [1] | [4] | [5] | [6] | [7]

Clc1ccc(Nc2nnc(Cc3ccncc3)c3ccccc23)cc1
inactive: [1] | [4] | [5] | [6] | [7]

Oc1cc2ccccc2cc1O
inactive: [1] | [4] | [5] | [6] | [7]

O=C(NCc1ncc(C(F)(F)F)cc1Cl)c1c(Cl)cccc1Cl
inactive: [1] | [4] | [6] | [7]
active: [5] 32.1 µM
